Data as given in PubChem BioAssay (EPA / NIEHS).
Calls of active or inactive are those of the source. The calls were made as follows: active = hit-call score of the fitted dose curve at least 0.9, where 1 is the maximum; inactive = score below 0.9.

Key:
[1] = biological target: Bile acid receptor (Homo sapiens) (UniProt Q96RI1); assay: ATG_IR1_CIS: Attagene CIS-FACTORIAL HepG2 Assay for human Nuclear Receptor Subfamily 1 Group H Member 4 (NR1H4), IR1 submotif (AID 2282946); details: IR1 reporter transcription, actives raise or lower the signal
Method in brief: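 HepG2 cells transiently transfected with multiple cis-promoter-driven reporter units to measure endogenous transcription factor activity; 24 h exposure. Reporter mRNA read by RT-PCR, FAM labelling, HpaI digestion and capillary electrophoresis. Bidirectional fit versus DMSO.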

[2] = ATG_ISRE_CIS: Attagene CIS-FACTORIAL HepG2 Assay for human Interferon Regulatory Factor 1 (IRF1) binding to an Interferon-Stimulated Response Element (ISRE) (AID 2282948); details: HepG2 ISRE cis-reporter (Attagene), mRNA transcription readout; actives raise or lower the signal
Method in brief: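 Quantitation relies on labelled RT-PCR fragments separated by capillary electrophoresis. Human HepG2 cells bearing cis-promoter reporter constructs were treated 24 h; DMSO served as baseline for bidirectional fitting.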

[3] = ATG_M_32_CIS: Attagene CIS-FACTORIAL HepG2 Assay for M32 Transcription Factor (Internal Marker) (AID 2282949); details: HepG2 Attagene cis-factorial M32 reporter, mRNA; actives raise or lower the signal;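 also: background control marker of the multiplexed CIS panel rather than a real target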
Method in brief: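 Internal background marker read-out: RT-PCR/capillary electrophoresis fluorescence of reporter transcripts from transiently transfected HepG2 cells after 24 h chemical exposure. Activity fitted bidirectionally relative to DMSO negative control.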

[4] = ATG_M_06_CIS: Attagene CIS-FACTORIAL HepG2 Assay for M06 Transcription Factor (Internal Marker) (AID 2282950); details: HepG2 Attagene CIS-FACTORIAL M06 internal marker reporter; actives raise or lower the signal
Method in brief: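 HepG2 cells transiently transfected with cis-regulated multiple reporter transcription units were exposed to chemical for 24 h; reporter mRNA was quantified by RT-PCR, 6-FAM primer labelling, HpaI digestion and capillary electrophoresis, fitted bidirectionally against DMSO.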

[5] = biological target: Hypoxia-inducible factor 1-alpha (Homo sapiens) (UniProt Q16665); assay: ATG_HIF1a_CIS: Attagene CIS-FACTORIAL HepG2 Assay for human Hypoxia Inducible Factor 1 (HIF1A) (AID 2282951); details: HepG2 Attagene cis-factorial HIF1a reporter transcription; actives raise or lower the signal
Method in brief: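 Activity is fitted in both directions relative to DMSO. Reporter transcripts are read by RT-PCR, fluorescent primer extension and capillary electrophoresis after 24 h chemical treatment. The cells are HepG2 carrying transiently transfected cis-element-driven reporter units responding to endogenous factors.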

[6] = biological target: Hepatocyte nuclear factor 6 (Homo sapiens) (UniProt Q9UBC0); assay: ATG_HNF6_CIS: Attagene CIS-FACTORIAL HepG2 Assay for human Hepatocyte Nuclear Factor 6 (HNF6) (AID 2282952); details: HepG2 Attagene cis-factorial HNF6 reporter transcription; actives raise or lower the signal
Method in brief: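 Multiplexed mRNA reporter assay in transfected HepG2; 24 h dosing; RT-PCR plus capillary electrophoresis fluorescence; DMSO-referenced bidirectional curve fitting.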

[7] = biological target: Heat shock factor protein 1 (Homo sapiens) (UniProt Q00613); assay: ATG_HSE_CIS: Attagene CIS-FACTORIAL HepG2 Assay for human Heat Shock Transcription Factor 1 (HSE) (AID 2282953); details: HepG2 HSE cis-reporter, Attagene RNA transcription; actives raise or lower the signal
Method in brief: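 HepG2 cells transiently transfected with multiple reporter transcription units under cis-regulatory promoter control, measuring endogenous transcription factor activity. After 24 h chemical exposure, reporter mRNA quantified by RT-PCR, fluorescent labelling, HpaI digestion and capillary electrophoresis; bidirectional fit versus DMSO.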

[8] = ATG_MRE_CIS: Attagene CIS-FACTORIAL HepG2 Assay for human Metal Responsive Element (MRE) (AID 2282954); details: HepG2 MRE cis-reporter transcription, Attagene multiplex; actives raise or lower the signal
Method in brief: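 Fluorescent reporter fragments separated by capillary electrophoresis give mRNA induction for the MRE unit after 24 h treatment of transfected HepG2 cells. Endogenous transcription-factor activity is read; DMSO serves as negative control and baseline.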

[9] = biological target: Paired box protein Pax-6 (Homo sapiens) (UniProt P26367); assay: ATG_Pax6_CIS: Attagene CIS-FACTORIAL HepG2 Assay for human Paired Box 6 (PAX6) (AID 2282956); details: HepG2 CIS-FACTORIAL PAX6 reporter transcription, RNA readout; actives raise or lower the signal
Method in brief: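 After twenty-four hours of chemical exposure, transfected HepG2 cells are harvested for RNA. Cis-promoter reporter transcripts are amplified, fluorescently labelled and sized by capillary electrophoresis, with gain and loss of signal scored against DMSO.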

[10] = ATG_PXRE_CIS: Attagene CIS-FACTORIAL HepG2 Assay for human Pregnane X Receptor Element (PXRE) (AID 2282957); details: HepG2 Attagene CIS-FACTORIAL PXRE reporter, mRNA; actives raise or lower the signal
Method in brief: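 Cells: HepG2, transiently transfected reporter units under cis promoter control. Exposure: 24 h. Detection: reporter mRNA via RT-PCR/CE fluorescence; bidirectional fitting, DMSO-referenced.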

[11] = ATG_PPRE_CIS: Attagene CIS-FACTORIAL HepG2 Assay for human Peroxisome Proliferator-activated Response Element (PPRE) (AID 2282958); details: HepG2 PPRE cis-element reporter, Attagene transcription factor profiling; actives raise or lower the signal
Method in brief: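 Endogenous PPRE-driven transcription is measured in HepG2 cells carrying transfected multi-reporter constructs. Reporter transcripts are quantified by RT-PCR, HpaI digestion and capillary electrophoresis 24 h after dosing. DMSO baseline, bidirectional fit.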

[12] = biological target: Transcription factor Sp1 (Homo sapiens) (UniProt P08047); assay: ATG_Sp1_CIS: Attagene CIS-FACTORIAL HepG2 Assay for human Specificity Protein 1 (Sp1) (AID 2282961); details: HepG2 Sp1 cis-reporter transcription, actives raise or lower the signal
Method in brief: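 Read-out is reporter transcript level, measured by RT-PCR and fluorescent capillary electrophoresis after 24 h chemical treatment. System: transiently transfected HepG2 cells reporting endogenous transcription factor activity; gain or loss fitted against DMSO baseline.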

[13] = biological target: Signal transducer and activator of transcription 3 (Homo sapiens) (UniProt P40763); assay: ATG_STAT3_CIS: Attagene CIS-FACTORIAL HepG2 Assay for human Signal Transducer and Activator of Transcription 3 (STAT3) (AID 2282963); details: HepG2, Attagene cis-factorial STAT3 reporter transcription; actives raise or lower the signal
Method in brief: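 Values derive from bidirectional fits relative to DMSO of reporter mRNA levels, measured by RT-PCR with capillary electrophoresis, in HepG2 cells carrying transiently transfected cis-regulated reporter units and exposed 24 h.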

[14] = ATG_TA_CIS: Attagene CIS-FACTORIAL HepG2 Assay for human TA Basal Promoter (AID 2282964); details: HepG2 Attagene CIS-factorial TA basal promoter reporter; actives raise or lower the signal
Method in brief: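 HepG2 cells transiently transfected with multiplexed cis-promoter reporter units, dosed 24 h. Reporter mRNA measured by RT-PCR, 6-FAM labelling, HpaI digestion and capillary electrophoresis; bidirectional fit versus DMSO baseline, serving as background control.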

[15] = ATG_TCF_b_cat_CIS: Attagene CIS-FACTORIAL HepG2 Assay for human T-Cell-Factor with beta-catenin (TCF/b-cat) (AID 2282965); details: HepG2 TCF/beta-catenin cis-reporter transcription, actives raise or lower the signal
Method in brief: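 HepG2 cells transiently transfected with cis-promoter-driven multiplexed reporter units; reporter mRNA measured 24 h after dosing by RT-PCR, FAM labelling, HpaI digestion and capillary electrophoresis. Bidirectional fitting relative to DMSO baseline.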

[16] = ATG_GRE_CIS: Attagene CIS-FACTORIAL HepG2 Assay for human Glucocorticoid Response Elements (GRE) (AID 2282947); details: HepG2 GRE cis-reporter, Attagene multiplex mRNA; actives raise or lower the signal
Method in brief: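 Endogenous transcription factor activity is read through cis-element reporter constructs transiently transfected into HepG2 cells. After 24 h treatment, labelled RT-PCR products are resolved by capillary electrophoresis; DMSO sets baseline for bidirectional curve fitting.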

[17] = ATG_RORE_CIS: Attagene CIS-FACTORIAL HepG2 Assay for human RAR-related Orphan Receptor Element (RORE) (AID 2282959); details: HepG2 Attagene cis-factorial RORE reporter, mRNA; actives raise or lower the signal
Method in brief: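 RORE reporter transcripts reflecting endogenous factor activity were read after 24 h compound exposure of transfected HepG2 cells, using reverse transcription, PCR, fluorescent labelling and capillary electrophoresis sizing. Gain or loss fitted against DMSO.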

[18] = ATG_PBREM_CIS: Attagene CIS-FACTORIAL HepG2 Assay for human Phenobarbital-responsive Enhancer Module (PBREM) (AID 2282955); details: HepG2 PBREM cis-reporter, Attagene multiplexed transcription; actives raise or lower the signal
Method in brief: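 Endogenous transcription factor activity was read from reporter transcripts in transiently transfected human HepG2 liver cells after 24 h dosing. RT-PCR products were fluorescently labelled, HpaI-cut and sized by capillary electrophoresis; activity fitted bidirectionally against DMSO baseline.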

[19] = ATG_Sox_CIS: Attagene CIS-FACTORIAL HepG2 Assay for human SRY-box transcription factor (SOX) (AID 2282960); details: HepG2 Attagene cis-factorial SOX reporter, mRNA; actives raise or lower the signal
Method in brief: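 Reporter transcripts, measured by RT-PCR and capillary electrophoresis of labelled fragments, report endogenous SOX transcription factor activity. Transiently transfected human HepG2 cells receive chemical for 24 h; changes in either direction are fitted relative to DMSO.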

[20] = ATG_SREBP_CIS: Attagene CIS-FACTORIAL HepG2 Assay for human Sterol Regulatory Element Binding (SREBP) (AID 2282962); details: HepG2 Attagene cis-factorial SREBP reporter, mRNA; actives raise or lower the signal
Method in brief: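 Twenty-four hours after chemical dosing of transfected HepG2 cultures, reporter RNA was converted to cDNA, amplified, end-labelled with 6-FAM and resolved by capillary electrophoresis. Responses were fitted relative to DMSO.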

Measured: AC50

Chain of Transcription factor Sp1 (Homo sapiens) (P08047 whole entry, looked up): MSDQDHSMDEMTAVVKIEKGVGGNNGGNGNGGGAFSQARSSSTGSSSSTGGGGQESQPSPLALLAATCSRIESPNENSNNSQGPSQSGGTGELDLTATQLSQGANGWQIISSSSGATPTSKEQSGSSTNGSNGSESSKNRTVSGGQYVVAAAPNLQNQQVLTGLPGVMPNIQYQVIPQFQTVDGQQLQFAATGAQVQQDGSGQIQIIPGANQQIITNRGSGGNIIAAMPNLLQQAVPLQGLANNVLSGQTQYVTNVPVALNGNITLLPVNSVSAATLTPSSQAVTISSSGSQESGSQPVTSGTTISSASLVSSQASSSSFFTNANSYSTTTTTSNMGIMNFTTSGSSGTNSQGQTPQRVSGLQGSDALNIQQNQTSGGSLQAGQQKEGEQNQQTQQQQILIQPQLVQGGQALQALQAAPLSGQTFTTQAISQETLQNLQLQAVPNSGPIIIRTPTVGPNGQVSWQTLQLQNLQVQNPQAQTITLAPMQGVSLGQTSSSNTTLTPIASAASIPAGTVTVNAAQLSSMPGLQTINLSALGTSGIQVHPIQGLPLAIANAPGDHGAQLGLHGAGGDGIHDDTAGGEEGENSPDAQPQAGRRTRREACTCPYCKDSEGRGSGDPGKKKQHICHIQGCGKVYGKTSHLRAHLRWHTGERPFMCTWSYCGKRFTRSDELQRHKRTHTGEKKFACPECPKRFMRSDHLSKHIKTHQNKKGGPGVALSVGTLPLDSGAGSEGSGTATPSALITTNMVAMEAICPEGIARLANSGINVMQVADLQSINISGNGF
Chain of Bile acid receptor (Homo sapiens) (Q96RI1 whole entry, looked up): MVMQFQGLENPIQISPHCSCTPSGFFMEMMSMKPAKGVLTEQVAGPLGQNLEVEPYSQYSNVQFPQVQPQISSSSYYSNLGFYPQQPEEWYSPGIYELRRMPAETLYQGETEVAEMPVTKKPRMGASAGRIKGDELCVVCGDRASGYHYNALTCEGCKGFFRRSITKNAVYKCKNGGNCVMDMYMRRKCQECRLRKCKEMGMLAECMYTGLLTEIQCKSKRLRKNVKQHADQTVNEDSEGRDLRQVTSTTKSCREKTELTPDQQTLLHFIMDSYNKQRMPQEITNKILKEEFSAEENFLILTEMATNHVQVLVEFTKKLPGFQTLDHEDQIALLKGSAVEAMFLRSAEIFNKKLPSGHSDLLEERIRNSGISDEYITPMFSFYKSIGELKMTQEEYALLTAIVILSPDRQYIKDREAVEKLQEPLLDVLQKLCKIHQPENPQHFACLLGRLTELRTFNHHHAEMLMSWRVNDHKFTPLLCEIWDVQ
Chain of Hypoxia-inducible factor 1-alpha (Homo sapiens) (Q16665 whole entry, looked up): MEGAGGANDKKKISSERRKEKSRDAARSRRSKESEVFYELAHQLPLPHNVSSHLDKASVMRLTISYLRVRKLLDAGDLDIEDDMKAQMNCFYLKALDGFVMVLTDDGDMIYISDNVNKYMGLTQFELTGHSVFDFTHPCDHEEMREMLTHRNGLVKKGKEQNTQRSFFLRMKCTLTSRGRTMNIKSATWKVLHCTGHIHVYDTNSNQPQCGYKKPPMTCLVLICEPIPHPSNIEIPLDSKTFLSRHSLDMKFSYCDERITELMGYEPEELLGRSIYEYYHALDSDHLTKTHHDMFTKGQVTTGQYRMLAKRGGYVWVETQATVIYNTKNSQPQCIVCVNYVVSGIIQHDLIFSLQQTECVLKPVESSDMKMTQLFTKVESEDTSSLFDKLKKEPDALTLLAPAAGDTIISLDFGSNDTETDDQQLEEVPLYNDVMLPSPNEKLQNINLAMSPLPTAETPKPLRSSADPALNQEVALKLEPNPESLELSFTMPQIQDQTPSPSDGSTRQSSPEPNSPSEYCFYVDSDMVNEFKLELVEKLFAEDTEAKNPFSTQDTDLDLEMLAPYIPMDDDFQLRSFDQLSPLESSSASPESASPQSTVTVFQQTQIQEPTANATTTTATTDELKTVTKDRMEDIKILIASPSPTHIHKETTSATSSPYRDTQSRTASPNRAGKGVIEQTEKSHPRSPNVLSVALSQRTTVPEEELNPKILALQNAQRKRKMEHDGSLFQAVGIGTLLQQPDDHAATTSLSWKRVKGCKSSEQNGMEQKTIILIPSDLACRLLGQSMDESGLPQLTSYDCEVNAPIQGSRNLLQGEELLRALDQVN
Chain of Paired box protein Pax-6 (Homo sapiens) (P26367 whole entry, looked up): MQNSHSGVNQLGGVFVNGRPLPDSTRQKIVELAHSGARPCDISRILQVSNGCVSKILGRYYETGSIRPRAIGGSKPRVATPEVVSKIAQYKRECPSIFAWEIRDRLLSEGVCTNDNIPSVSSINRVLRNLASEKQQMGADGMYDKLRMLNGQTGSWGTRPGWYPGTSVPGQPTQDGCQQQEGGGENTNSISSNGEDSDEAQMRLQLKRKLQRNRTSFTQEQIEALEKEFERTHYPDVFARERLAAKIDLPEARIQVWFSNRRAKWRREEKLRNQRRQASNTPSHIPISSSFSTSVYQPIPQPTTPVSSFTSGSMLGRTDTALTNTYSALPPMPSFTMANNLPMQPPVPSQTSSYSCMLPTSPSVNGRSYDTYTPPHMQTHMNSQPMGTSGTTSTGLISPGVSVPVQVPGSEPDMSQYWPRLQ
Chain of Signal transducer and activator of transcription 3 (Homo sapiens) (P40763 whole entry, looked up): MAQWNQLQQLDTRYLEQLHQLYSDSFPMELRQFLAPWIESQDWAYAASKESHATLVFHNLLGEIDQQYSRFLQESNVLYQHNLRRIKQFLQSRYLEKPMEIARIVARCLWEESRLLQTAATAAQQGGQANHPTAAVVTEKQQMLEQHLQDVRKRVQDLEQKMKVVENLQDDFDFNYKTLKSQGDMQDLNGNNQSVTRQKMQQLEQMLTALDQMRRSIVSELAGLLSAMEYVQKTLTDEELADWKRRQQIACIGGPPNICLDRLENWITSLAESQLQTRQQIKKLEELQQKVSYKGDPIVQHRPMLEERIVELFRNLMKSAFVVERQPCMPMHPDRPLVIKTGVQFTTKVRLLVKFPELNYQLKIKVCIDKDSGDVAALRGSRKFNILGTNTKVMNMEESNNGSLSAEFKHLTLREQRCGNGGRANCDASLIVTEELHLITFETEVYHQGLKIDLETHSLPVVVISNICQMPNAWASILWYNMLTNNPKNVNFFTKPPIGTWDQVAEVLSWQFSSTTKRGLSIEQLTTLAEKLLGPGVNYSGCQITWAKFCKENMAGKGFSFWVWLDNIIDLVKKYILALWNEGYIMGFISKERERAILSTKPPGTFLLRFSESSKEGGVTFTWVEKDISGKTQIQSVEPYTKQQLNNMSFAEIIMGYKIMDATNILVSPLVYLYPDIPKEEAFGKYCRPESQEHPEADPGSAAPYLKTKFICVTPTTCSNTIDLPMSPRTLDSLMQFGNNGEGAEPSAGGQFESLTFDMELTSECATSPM
Chain of Heat shock factor protein 1 (Homo sapiens) (Q00613 whole entry, looked up): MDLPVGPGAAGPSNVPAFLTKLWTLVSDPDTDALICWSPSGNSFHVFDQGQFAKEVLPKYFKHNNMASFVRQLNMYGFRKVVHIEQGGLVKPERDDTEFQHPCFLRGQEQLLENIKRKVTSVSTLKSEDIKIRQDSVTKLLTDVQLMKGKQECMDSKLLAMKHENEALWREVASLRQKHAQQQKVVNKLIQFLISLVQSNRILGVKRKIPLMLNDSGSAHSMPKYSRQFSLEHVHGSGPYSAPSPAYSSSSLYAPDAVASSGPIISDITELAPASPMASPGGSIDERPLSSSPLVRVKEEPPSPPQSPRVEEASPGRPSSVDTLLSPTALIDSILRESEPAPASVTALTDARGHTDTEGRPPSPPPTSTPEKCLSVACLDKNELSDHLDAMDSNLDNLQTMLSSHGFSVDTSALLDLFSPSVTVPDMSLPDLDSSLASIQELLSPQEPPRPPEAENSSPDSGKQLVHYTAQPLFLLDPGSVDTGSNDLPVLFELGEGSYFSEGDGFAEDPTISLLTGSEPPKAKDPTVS
Chain of Hepatocyte nuclear factor 6 (Homo sapiens) (Q9UBC0 whole entry, looked up): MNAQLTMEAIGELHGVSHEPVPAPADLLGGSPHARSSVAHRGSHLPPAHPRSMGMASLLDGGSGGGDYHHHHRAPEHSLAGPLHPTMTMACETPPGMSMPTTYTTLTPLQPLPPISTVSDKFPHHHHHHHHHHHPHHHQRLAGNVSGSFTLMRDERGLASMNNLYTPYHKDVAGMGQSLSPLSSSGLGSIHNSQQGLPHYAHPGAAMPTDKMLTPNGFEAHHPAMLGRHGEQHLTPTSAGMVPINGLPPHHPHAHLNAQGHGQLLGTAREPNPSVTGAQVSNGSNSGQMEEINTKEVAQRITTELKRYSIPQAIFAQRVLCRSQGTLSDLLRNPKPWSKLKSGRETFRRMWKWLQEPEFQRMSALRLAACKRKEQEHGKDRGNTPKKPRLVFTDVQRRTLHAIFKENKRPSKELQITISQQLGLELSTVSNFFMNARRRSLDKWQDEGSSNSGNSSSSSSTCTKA

C[Si](Cn1cncn1)(c1ccc(F)cc1)c1ccc(F)cc1
inactive: [2] | [4] | [6] | [12] | [13] | [15]
active: [1] 69 µM | [3] 35.4 µM | [5] 50 µM | [7] 85.6 µM | [8] 63.2 µM | [9] 67.8 µM | [10] 3.52 µM | [11] 43.1 µM | [14] 50 µM

CN1COCN(Cc2cnc(Cl)s2)C1=N[N+](=O)[O-]
inactive: [1] | [16] | [2] | [3] | [4] | [5] | [6] | [7] | [8] | [9] | [11] | [17] | [12] | [13] | [14] | [15]
active: [10] 50 µM

CCCOCC(=Nc1ccc(Cl)cc1C(F)(F)F)n1ccnc1
active: [10] 3.63 µM | [11] 2.67 µM | [20] 7.5 µM
inactive: [1] | [16] | [2] | [3] | [4] | [5] | [6] | [7] | [8] | [18] | [9] | [19] | [12] | [13] | [14] | [15]
